Screening data (PubChem)
Hits are enriched below; roughly 19% of the tested compounds scored in any of these assays.
TDP1 cell CPT: DT40-hTDP1 cell growth loss with CPT | chicken DT40 Tdp1-/-;hTDP1 cells + 20 nM CPT, ATP luminescence, 48 h | Potency, µM (highest dose often 46.2 µM), for inactives: top-dose activity change, negative = growth inhibition, most hits filed as inhibitors | actives 12% (n = 420,000); also: potency is read from the fitted curve at half-maximal effect; nearly all actives have a fitted effect of over 55% in size
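Chicken DT40 Tdp1-/- cells stably complemented with human TDP1 were seeded at 400 cells/well in medium containing 20 nM camptothecin, exposed to pin-transferred compounds, and grown at 37 °C for at least 48 hr. Viability was read as ATP luminescence.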
Giardia killer: Giardia lamblia killing; AID 540267; activity change, % at 7.66 µM, hits read low; Giardia lamblia trophozoite viability; actives 0.15% (n = 340,000); in the data active = activity change below about -80%; inconclusive = between about -30% and that limit;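 also: parasites exposed to compound for two days anaerobically before the ATP read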
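Giardia trophozoites, 100 cells per well, were exposed to compounds for 48 hrs at 37 deg C under anaerobic conditions; viability was then read as ATP content by bioluminescence after 15-30 min at room temperature.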
TDP1 cell noCPT: qHTS for Inhibitors of human tyrosyl-DNA phosphodiesterase 1 (TDP1): qHTS in cells in absence of CPT | DT40 Tdp1-/- hTDP1 cells, no CPT, ATP luminescence, 48 h | Potency, µM (doses to about 46.2 µM), inactives show top-dose activity change, negative = growth inhibition, most hits filed as inhibitors | actives 15% (n = 420,000) | AID 686978, 2013; also: potency is read from the fitted curve at half-maximal effect; nearly all actives have a fitted effect of over 55% in size
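A cellular qHTS used chicken DT40 cells lacking endogenous Tdp1 but carrying stably transfected human TDP1. Compounds were applied without camptothecin, and cell growth kinetics were judged by ATP-dependent luminescence after ≥48 hr.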
ELG1 DNA repair: blocks ELG1-dependent DNA repair in HEK293T cells; HEK293T ELG1-luciferase reporter, luminescence, 16 h; DNA damage induced by 5-fluorouridine; Potency, µM (titrated, usually from 46.1 µM), inactives show at the top dose activity change, negative = inhibition, most hits filed as inhibitors; actives 2.3% (n = 330,000); AID 504467; also: potency is read from the fitted curve at half-maximal effect; nearly all actives have a fitted effect of over 55% in size
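Luminescence from the luciferase reporter, measured 30 min after ONE-Glo reagent at room temperature, was the read-out. Beforehand, 2,000 cells per well were exposed for 16 hr at 37 °C to 5-fluorouridine together with compound or vehicle.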
IL1B secr inh: inhibitors of inflammasome signaling (IL-1 beta secretion). THP-1 LPS/ATP IL-1B secretion, AlphaLISA, 16 h; stronger effect = lower value. activity change, % at 57.5 µM. actives 4.7% (n = 360,000); in the data active = activity change below about -50%; inconclusive = mostly about -30% to -49%
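Secreted IL-1B measured by AlphaLISA bead assay after 16 h compound exposure of THP-1 cells; compounds (final up to 57.5 uM) added 1 h before LPS (250 ng/mL) and ATP (1.25 mM) stimulation; lower signal means less secretion.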
TDP1 inh: TDP1 (human) enzyme inhibition | Q9NUW8 | recombinant TDP1, AlphaScreen DNA substrate cleavage | Potency, µM (top dose mostly 130 µM), for the others: top-dose activity change, negative = inhibition, hits mostly inhibitors | actives 0.28% (n = 350,000); also: potency is read from the fitted curve at half-maximal effect; nearly all actives have a fitted effect of over 40% in size
Target sequence (Q9NUW8 whole entry, looked up): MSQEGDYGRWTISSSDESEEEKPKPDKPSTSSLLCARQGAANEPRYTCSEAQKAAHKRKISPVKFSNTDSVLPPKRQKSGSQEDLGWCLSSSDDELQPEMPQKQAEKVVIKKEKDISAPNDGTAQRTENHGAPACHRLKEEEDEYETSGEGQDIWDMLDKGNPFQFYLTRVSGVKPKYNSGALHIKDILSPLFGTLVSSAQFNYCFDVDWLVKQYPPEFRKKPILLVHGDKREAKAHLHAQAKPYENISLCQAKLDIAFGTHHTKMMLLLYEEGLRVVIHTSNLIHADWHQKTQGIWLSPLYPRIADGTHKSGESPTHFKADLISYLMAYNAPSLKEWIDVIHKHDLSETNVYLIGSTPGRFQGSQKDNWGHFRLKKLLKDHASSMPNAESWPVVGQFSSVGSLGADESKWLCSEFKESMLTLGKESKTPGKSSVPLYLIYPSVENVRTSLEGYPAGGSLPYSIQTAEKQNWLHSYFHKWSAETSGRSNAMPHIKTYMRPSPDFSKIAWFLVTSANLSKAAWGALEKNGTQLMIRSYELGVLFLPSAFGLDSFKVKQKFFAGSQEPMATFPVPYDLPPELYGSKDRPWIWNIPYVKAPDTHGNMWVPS
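E. coli-derived human Tdp1, 1 nM final. Cpd preinc 15 min RT; substrate 15 nM final, 5 min RT; AS bead mix 10 ug/ml final, 10 min RT. Signal loss = tyrosine-FITC cleavage. No-enzyme wells = max signal.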
Active calls of the source: *; ? = inconclusive; . = no result given; [ ] = remark or other dose. Unless noted, calls follow the shape of the dose curve; as a rule, active = well fitted curve in the direction sought with a large enough effect; inconclusive = small, poorly fitted or top-dose-only effect, or another doubt; inactive = no such curve, though single readings can be large; an effect the other way counts as inactive or inconclusive. % is scaled to controls: 0 for no effect and ±100 for the full control effect.

SMILES	TDP1 cell CPT	Giardia killer	TDP1 cell noCPT	ELG1 DNA repair	IL1B secr inh	TDP1 inh
O=C(NNc1ccc(C(F)(F)F)cc1[N+](=O)[O-])c1ccc(NS(=O)(=O)c2ccc(F)cc2)cc1	?	-3	23µM*	21µM*	?	9%
CC(=O)N1c2ccc(S(=O)(=O)NCC3CCC(C(=O)Nc4ccc(C)cn4)CC3)cc2CC1C (centres undefined)	?	3	?	?	?	6%
CN(c1ccccc1)S(=O)(=O)c1cc(C(=O)OCC(=O)c2c(N)n(C)c(=O)n(C)c2=O)ccc1Cl	26µM*	-14	?	.	21	.
COc1ccc2c(c1)OC/C(=C/c1ccc(OC)c(OC)c1)C2=O	?	.	?	.	.	7%
CCCCCCCn1c2c(c(=N)c3c1CCC3)CCCC2	0.41µM*	-2	0.33µM*	?	-27	5%
CCCCCC(=O)N1C[C@H](n2cc(COC(=O)c3ccccc3)nn2)[C@@H](O)C[C@@H]1c1ccc(Cl)cc1	?	.	16µM*	.	-1	.
CCN1C(=O)C(CC(=O)Nc2ccc(F)cc2)N(CCCN2CCN(c3ccc(F)cc3)CC2)C1=S (centres undefined)	15µM*	-2	15µM*	?	?	7%
O=C1NC[C@H](CCCCN2C[C@@H](Cc3ccccc3)N(Cc3ccccc3)C(=O)C2=O)N(CCC2CCCCC2)C1=O	-4%	.	?	.	?	.
Cc1cc(C(=O)O)cc(S(=O)(=O)Nc2ccccc2C(=O)NC(C)c2ccccc2)c1C (centres undefined)	-12%	8	13%	-5%	8	4%
Cc1ccc(NC(=O)NC(=O)COC(=O)c2ccc(O)cc2O)c(C)c1	?	.	?	.	14	.
Cc1cc(C(=O)N/N=C/c2ccc3c(c2)OCO3)c(C)n1-c1ccc(F)cc1	?	-18	13µM*	-11%	-9	6%
CNC(=O)c1cc(NC(=O)N(CCC#N)CCN(C(=O)NC(Cc2ccccc2)C(=O)NC(CC(C)C)C(=O)NC)c2ccccc2)ccc1OC (centres undefined)	?	-7	-39%	.	12	.
COc1ccc(-c2nc(-c3ccccc3)c(-c3cc([N+](=O)[O-])ccc3C)[nH]2)cc1O	?	10	15µM*	?	-1	12%
CN(C)c1ccc(-c2nc(-c3ccco3)no2)cc1[N+](=O)[O-]	?	.	?	.	.	6%
O=C(NCCc1ccccc1)c1n[nH]c2ccccc12	-9%	-1	-23%	?	17	-3%
O=C(Nc1ccncc1)C1COc2ccccc2O1 (centres undefined)	?	-3	-30%	-3%	-10	2%
O=C(Nc1ccc(Nc2ccccc2)cc1)c1ccc(Cl)cc1	18µM*	10	13µM*	.	-62*	.
O=C([C@H](Cc1ccccc1)N1C(=O)c2ccccc2C1=O)N1CCOCC1	-14%	16	-13%	-3%	14	12%
CCOc1ccc(C)cc1S(=O)(=O)n1cnc2ccccc21	5.2µM*	11	4.1µM*	?	0	5%
O=[N+]([O-])c1ccc(-c2nc(-c3ccc(F)cc3)c(-c3ccncc3)[nH]2)cc1	.	.	.	.	.	22%
CCc1cccc(NC(=O)c2cc3c(=O)n(Cc4ccccc4)ccc3nc2C)c1	?	.	?	.	.	7%
CC(=NNC1=NCCN1)c1cn(C2=NCCN2)nc1C	-27%	.	-16%	.	-10	.
Cc1ccc(NC(=S)Nc2ccccn2)c(C)c1	3.7µM*	-1	5.2µM*	?	-11	4%
Cc1oc(-c2ccc3c(c2)OCCO3)cc1C(=O)O	?	-11	?	1.6µM*	2	11%
COc1ccccc1-n1cnc2cc(NCc3ccco3)ccc21	1.5µM*	2	1.3µM*	?	-4	10%
SMILES	TDP1 cell CPT	Giardia killer	TDP1 cell noCPT	ELG1 DNA repair	IL1B secr inh	TDP1 inh
Cc1cc(=O)oc2c(N)nccc12	?	.	?	.	-105*	.
CCCC(=O)Nc1nnc(SCC(=O)NCc2ccc3c(c2)OCO3)s1	5%	-1	-6%	7%	18	4%
O=C(Nc1ccc2oc(-c3cccnc3)nc2c1)c1cccc(Br)c1	-1%	.	5%	.	.	.
Cc1c(C(=O)NCc2ccccc2Cl)sc2ncnc(N(C)C3CCCCC3)c12	?	.	18µM*	.	.	3%
Cc1c(C(=O)N(C)Cc2nccs2)sc2ncnc(NCC3CCCO3)c12 (centres undefined)	-20%	.	?	.	.	.
CCc1noc(C)c1C(=O)NNC(=O)COc1ccccc1C	-11%	-24	1%	8%	-12	0%[56.1 µM]
COc1c2ccc(OCC/C(C)=C/C(=O)C=C(C)C)cc2nc2occc12	?	-4	?	17%	23	1%
O=C(c1cccc(F)c1)N1CCC2(CC1)CCN(c1ncccn1)CC2	?	.	18µM*	.	.	.
Cc1c(NC(=O)/C(C#N)=C/c2ccc(-c3ccccc3Cl)o2)c(=O)n(-c2ccccc2)n1C	?	-10	29µM*	?	-73*	8%
COCCCN1C(=O)C(CC(=O)NC2CCCC2)CC(C(=O)N(C(C)C)C(C)C)=C1C (centres undefined)	1%	.	-9%	.	?	.
C=C(C)CNC(=S)NNC(=O)CCn1c2cc(Cl)ccc2c2ccc(Cl)cc21	-31%	-8	?	-5%	14	8%
O=C(CSc1ccc(Cl)cc1)NC1CCCc2ccccc21 (centres undefined)	-7%	0	-15%	-5%	-2	3%
CCOc1ccccc1NC(=O)CSc1nccn1-c1cccc(C)c1	21µM*	.	18µM*	.	.	10%
O=C1CCCN2N=C(SCC(=O)Nc3cccc(Cl)c3)SC2=N1	16µM*	12	21µM*	?	-14	4%[0.0935 µM]
CCCCOc1ccc(C(=O)NCC2(c3ccccc3)CCOCC2)cc1	21µM*	-7	?	-12%	-14	3%
CC1CCN(S(=O)(=O)c2ccc3nc(Nc4cccc(F)c4)ccc3c2)CC1	21µM*	.	21µM*	.	.	-8%
